# Out of some 370,000 compounds screened, about 6,800 (1.8%) were called active. The full list was thinned out, with actives kept by preference. Unmarked numbers belong to inactive results.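 How the source made its calls: active means activation above a cutoff set at the mean of all screened compounds plus 3 SD (cut at about 10% in these data); inactive means the rest.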
# System: Nuclear hormone receptor DAF-12 (Heterodera glycines), GAL4 fusion
# Experiment: hgDAF-12 GAL4 fusion reporter activation – cell-based, luminescence, HEK293, UAS-luciferase, primary screen (AID 687014);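 further: 0% = DMSO wells and 100% = sodium butyrate wells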
# Settings: HEK293 GAL4-hgDAF12 UAS-luciferase reporter, agonist luminescence; at 6.8 µM; stronger effect = higher value; normalized to butyrate control
row,Structure (SMILES),activation
1,CC(=O)Nc1ccc(OC[C@@H](O)CN2CCC(C(O)(c3ccccc3)c3ccccc3)CC2)cc1,2.46%
2,O=C(Nc1cc(F)cc(F)c1)OC1CCC12CCC(c1ccccc1)CC2 (stereo not given),2.34%
3,CN[C@H]1C[C@H]2c3cc(N4CCOCC4)ccc3CCN2C[C@H]1[C@H](C)O,-0.47%
4,CC1CCN(c2ccc(-c3ccc(NC(=O)c4ccco4)cc3)nn2)CC1,7.1%
5,COc1ccc(C2=Nc3cc(C)ccc3OC2)cc1,15.9% (active)
6,CN1CCCCC(NC(=O)C(C)(C)C)C1=O (stereo not given),-0.75%
7,COc1ccc(C(=O)O/N=C(\N)c2ccccn2)cc1[N+](=O)[O-],17.4% (active)
8,COc1ccc(CN(CCN2CCOCC2)C(=O)c2ccc(C)cc2)cc1OC,2.69%
9,N/C(=N\OC(=O)CCC1CCCCC1)c1ccccn1,14.7% (active)
10,COP(=O)(O)CNC(=O)OCc1ccccc1,2%
11,C/C(=N\Nc1nc2ccccc2[nH]1)c1cccs1,12.3% (active)
12,CCC(=O)OCCCN1C(=O)CCC12CCC(c1ccccc1)CC2 (stereo not given),-0.73%
13,N#CC1(Nc2ccc3c4c(cccc24)CC3)CCCCC1,-2.54%
14,Cc1csc(NC(=O)Nc2ccccc2[N+](=O)[O-])n1,25.4% (active)
15,CC(=O)c1ccc(N2CCN(CC(O)c3ccccc3)CC2)cc1 (stereo not given),-0.45%
16,Cc1ccc(NC(=O)c2cc(C)nn2-c2ccccc2)c(C)c1,-1.76%
17,OCC[C@H]1C[C@@H](O)[C@H](O)[C@]2(OCCCc3ccccc32)O1,-1.3%
18,CN(C)c1ccc(C=C2C(=O)OC3(CCCC3)OC2=O)cc1,11.1% (active)
19,CN1C[C@]2(C=C3CCCCC3n3c(=O)n(-c4ccccc4)c(=O)n32)N=C1NC(=O)c1ccccc1 (stereo not given in full),2.4%
20,Cc1ccc(C)c(NC(=O)CCC(=O)N/N=C2/CC(=O)CC(C)(C)C2)c1,-0.63%
21,COc1ccc(-c2csc(Cc3nc(O)cs3)n2)cc1,21.6% (active)
22,CC(C)C(=O)Nc1cccc(C(=O)Nc2ccc3c(c2)OCO3)c1,14.9% (active)
23,COc1ccc(Nc2cc(=O)n(-c3ccccc3)c3c2c(=O)n(C)c(=O)n3C)cc1,-1.79%
24,CC(=O)Nc1ccc(NC(=O)c2ccc3c(c2)C(=O)N(c2ccccc2C)C3=O)cc1,0.55%

row,Structure (SMILES),activation
1,CCc1ccccc1OCC(=O)Nc1nnc(C2CC2)s1,-2.07%
2,COC(=O)C1CN(CCc2ccccc2)CCS(=O)(=O)N1Cc1cccc(Cl)c1 (stereo not given),-0.51%
3,Nc1[nH]c(/C=C2/CCCCC2n2[nH]c(=O)n(-c3ccccc3)c2=O)c(Cc2ccccc2)[n+]1Cc1ccccc1 (stereo not given),0.06%
4,O=C(Oc1ccc(-c2nc(-c3ccccn3)no2)cc1)c1ccccc1,10.9% (active)
5,CC(=O)N1CC2(C)CN(C(C)=O)CC(C)(C1)C2=O,1.11%
6,Cc1ccc(NC(=O)CNCc2ccccn2)cc1S(=O)(=O)N(C)C,3.01%
7,CC(=O)Nc1ccc(N2C(=O)C3C4CC(=O)C(c5ccccc54)C3C2=O)cc1 (stereo not given),-0.45%
8,Cc1cc2c(C)nc(N/N=C/c3ccccc3)nc2o1,4.01%
9,O=C(OCc1ccc(-c2ccccc2)cc1)c1cccc(O)c1,7.53%
10,COC(=O)[C@]12C[C@H](CC(=O)N3CCOCC3)C(=O)N(Cc3ccc(Cl)cc3Cl)C1=C[C@H](C(C)C)O[C@@H]2C1CC1,-3.62%
11,C=CCOc1c2ccc(C(=O)N(CC)c3ccc(OC)cc3)cc2nn1C,-1.06%
12,CCC(=O)Nc1ccc2nn(-c3ccc(F)cc3)nc2c1,12.1% (active)
13,CCCCNc1cccc2c1S(=O)(=O)N[C@@H](C)CO2,0.24%
14,Cc1cc2nc(-c3ccc(NC(=O)c4cccnc4)cc3)oc2cc1C,10.8% (active)
15,CC(C)(C)c1ccc(/C=C/C(=O)Nc2ncccn2)cc1,16.6% (active)
16,COc1ccnc(C(=O)N2CCC(Oc3cccnc3)CC2)c1,-2.68%
17,Nc1ccn([C@@H]2O[C@H](C(=O)N[C@H]3CCCCNC3=O)[C@@H](O)[C@H]2O)c(=O)n1,0.25%
18,CCCC1(C(=O)OCC)NC(c2ccc(N(C)C)cc2)C2C(=O)N(c3ccc4c(c3)OCCO4)C(=O)C21 (stereo not given),-2.1%
19,Cc1ccc(C)c(C(C)NC(=O)C2CCCO2)c1 (stereo not given),-0.46%
20,O=C(CCc1ccccc1)Nc1ccc(NC(=O)C2CC2)nc1,-1.22%
21,O=S(=O)(c1ccc(SCc2ccccc2)nc1)N1CCCCCC1,3.56%
22,Cc1ccsc1C(=O)N/N=C/c1ccc([N+](=O)[O-])cc1,13.9% (active)
23,Cc1csc(NC(=O)CSc2nnc(-c3cccnc3)o2)n1,4.01%
24,CCS(=O)(=O)c1ccc(-c2cccc(NC(=O)c3ccc(Br)o3)c2)nn1,3.52%

row,Structure (SMILES),activation
1,Cc1ccc(C(=O)N(Cc2ccccn2)CC2CCCO2)cc1 (stereo not given),-3.33%
2,c1ccc(-c2csc(N3CCc4ccccc4C3)n2)cc1,4.55%
3,COCC(=O)N1CCCC(C(=O)c2ccc(C(F)(F)F)cc2)C1 (stereo not given),-2.29%
4,C[C@@H](NC(=O)c1ccccc1OCC(=O)Nc1ccc(I)cc1)C(=O)N(C)Cc1ccccc1,-2.59%
5,Cc1nc2ccc(S(=O)(=O)N(C)CC(=O)NC(C)c3ccccc3)cc2s1 (stereo not given),-1.17%
6,Cc1cc(NC(=O)Nc2ccccc2[N+](=O)[O-])no1,4.97%
7,Cc1ccnc(Nc2nc3ccccc3s2)n1,21.9% (active)
8,COc1cccc(CC(=O)N2CCN(C(=O)C(=O)c3cccc(C(F)(F)F)c3)CC2)c1,-0.52%
9,COC(=O)c1ccc(NC(=S)Nc2cccc(C)n2)cc1,1.63%
10,COCc1[nH]nc2c1C(c1ccccc1)N(c1ccccc1)C2=O (stereo not given),0.79%
11,COc1cc(OC)c(-n2cc(-c3ccc(Cl)cc3)[nH]c2=O)cc1Cl,-2.27%
12,O=C(CCS(=O)(=O)Cc1ccccc1F)NCCCN1CCCCC1,0.82%
13,COc1ccccc1Oc1ccc(N/C=C2/CCCC2=O)cc1,2.59%
14,c1csc(-c2nnc(COc3ncnc4sccc34)o2)c1,1.72%
15,O=C(NC1CC1)c1ccc(-c2ccccc2)cc1,9.69%
16,CN(Cc1ccccc1)C(=O)COC(=O)/C=C/c1ccc2c(c1)OCO2,-1.56%
17,Cc1ccc(-n2c(SCC(=O)Nc3ccc(S(=O)(=O)Nc4nccs4)cc3)nnc2-c2cccnc2)cc1,-1%
18,COC(=O)[C@@]12CCCCC=C1N(CCc1ccc(Cl)cc1)C(=O)[C@H]2CC(=O)NCc1ccc(OC)c(OC)c1,-3.28%
19,CCOC(=O)c1sc(/N=C/Nc2nc(C)c(C(=O)OCC)s2)nc1C,0.82%
20,CCc1ccc(CN2C(=O)c3ccccc3C2C(=O)NCC2CCCO2)cc1 (stereo not given),0.15%
21,CC(C)CSc1nnc(-c2cccnc2)n1Cc1ccccc1,0.98%
22,COc1ccc(C(=O)Nc2ccc(F)cc2F)cc1,10.5% (active)
23,O=c1cc(-c2ccccc2)[nH]c2cc(F)ccc12,-0.32%
24,COc1cccc(CNC(=O)[C@H]2CCCN2C(=O)[C@H]2CCCN2C(=O)C2CCCCC2)c1,-1.24%

row,Structure (SMILES),activation
1,COc1ccc(-c2onc(C)c2-c2ccc3c(c2)OCCO3)c(O)c1,-2.49%
2,O=C(NC1CCC1)c1ccc(C#CC2CC2)cn1,14.1% (active)
3,FC(F)(F)c1cccc(-c2cc3ccccc3nc2N2CCCC2)c1,-1.35%
4,C=CCN1[C@@H](Cc2ccccc2)COc2cccc(N3CCSCC3)c2S1(=O)=O,3.43%
5,Cc1cccc(N2C(=O)SC(SC(=Nc3ccccc3)Nc3ccccc3)C2=O)c1 (stereo not given),12.4% (active)
6,CSCCC(NC(=O)c1ccco1)C(=O)OCC(=O)Nc1ncc(Cl)c(C)c1Cl (stereo not given),-1.62%
7,COc1ccc(-c2c(NC(=O)c3ccco3)oc3ccc(Cl)cc3c2=O)cc1,0.05%
8,CCC(=O)NC(=Nc1nc2ccccc2s1)NC(=O)CC,12.5% (active)
9,O=C(N/N=C/c1ccoc1)c1ccc(Cl)cc1Cl,5.04%
10,COc1ccc(-c2nc3n(c2Br)CCC3)cc1,5.25%
11,Cc1ccc(S(=O)(=O)NCCC(=O)Nc2cccc(S(N)(=O)=O)c2)cc1C,1.82%
12,Cc1ccc(S(=O)(=O)N2C[C@@H](C)[C@]3(C2)[C@H](O)[C@H](OC(=O)NCc2ccccc2)C[C@H]2C(=O)N(c4ccccc4)C(=O)[C@H]23)cc1,-0.54%
13,Cc1ccc2c(c1)N(CC(=O)N1CCC(C)CC1)C(=O)c1cccnc1O2,-1.52%
14,O=C(Cn1c(-c2cncs2)nc2ccccc21)NC1CCCC1,0.16%
15,COCCN(C(=S)Nc1ccccc1OC)C1CCN(C(C)C)CC1,-3%
16,CC(C)CNc1cccc2c1S(=O)(=O)N(Cc1cn(Cc3ccccc3C(F)(F)F)nn1)Cc1ccccc1O2,-3.87%
17,CC(=NNC(N)=O)c1ccc(Cl)c(-n2cccc2)c1,1.64%
18,O=C(CSc1cccc[n+]1[O-])c1ccc(-c2ccccc2)cc1,10.8% (active)
19,COC(=O)[C@]12C[C@H](CC(=O)NCC34CC5CC(CC(C5)C3)C4)C(=O)N(Cc3ccc(Cl)cc3Cl)C1=C[C@H](COCc1ccccc1)O[C@@H]2C,1.95%
20,O=C(NN=Cc1ccccc1)c1ccccc1,12.9% (active)
21,O=C(CCc1ccccc1)Nc1nn[nH]n1,0.42%
22,Cc1nc2c(C(=O)NCc3cccs3)cnn2c(C)c1Cc1ccc(F)cc1,-1.35%
23,Cc1cc(N2CCN(C(=O)OC(C)(C)C)C[C@H]2C)ccc1N1CCN(Cc2ccccc2)[C@H](C)C1,-0.97%

# — PubChem BioAssay AID687014 (The Scripps Research Institute Molecular Screening Center, 2013)
